Data as given in PubChem BioAssay (NCATS).
Unmarked numbers belong to inactive results. Records with an inconclusive call do not appear. Entries that show only a call come without a potency. Activity calls are given as the source filed them. Calls follow the shape of the dose curve; as a rule, active = well fitted curve in the direction sought with a large enough effect; inconclusive = small, poorly fitted or top-dose-only effect, or another doubt; inactive = no such curve, though single readings can be large; an effect the other way counts as inactive or inconclusive.

Legend:
[1] = Primary fluorescence-based thiol-reactive (MSTI) qHTS assay for identification of artifact compounds. (AID 1845221); conditions: MSTI thiol-reactivity probe, 1 h; series mostly up to 53.8 µM; also: nearly all actives have a fitted effect of over 65% in size; also: potency is read from the fitted curve at half-maximal effect;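 as to activity change, negative = thiol reactive: thiol-reactive compounds lower the probe fluorescence signal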
Outline: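 A multi-concentration qHTS design tested compounds against 4 uM MSTI, pH 7.4 phosphate-buffered saline. Plates were protected from light for 1 h at room temperature before imaging fluorescence.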

[2] = system: Nanoluciferase (engineered Oplophorus gracilirostris luciferase); test: Primary Nanoluciferase (NLuc) qHTS assay for identification of artifact compounds. (AID 1845222); conditions: NLuc-conditioned medium, Nano-Glo luminescence, 5 min; series mostly up to 54.1 µM
Outline: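 Luminescence from secreted NLuc (filtered, 1:55-diluted S16 cell medium) read 5 min after Nano-Glo substrate; compounds preincubated 15 min, RT. Hill fits of inhibition normalized to DMSO and no-enzyme.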

[3] = Primary redox qHTS assay for identification of artifact compounds. (AID 1845223); conditions: Amplex Red/HRP redox cycling with DTT, fluorescence; series mostly up to 53.8 µM
Outline: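 Redox-cycling detection via DTT (250 uM final) oxidation coupled to Amplex Red (25 uM)/HRP (250 mU/mL) in HBSS. 15 min preincubation plus 30 min after DTT, room temperature. Ex/Em 525/598 nm; 4-parameter Hill fit against DMSO and 10 uM DA3003.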

[4] = Quantitative High-Throughput drug screen in 47 multiple myeloma cell lines against the NCATS MIPE library collection: Delta47_JCRB cell viability assay (AID 1918925; also: nearly all actives have a fitted effect of over 45% in size; also: potency is read from the fitted curve at half-maximal effect); conditions: Delta47 myeloma viability, CellTiter-Glo ATP, 48 h; series mostly up to 45.8 µM
Outline: (§1)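 Primary qHTS used for cherry-picking: cells at 500/well, library compounds for 48 h (37C, 5% CO2), luminescent ATP assay.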

[5] = Quantitative High-Throughput drug screen in 47 multiple myeloma cell lines against the NCATS MIPE library collection: EJM_DSMZ cell viability assay (AID 1918926; also: nearly all actives have a fitted effect of over 30% in size; also: potency is read from the fitted curve at half-maximal effect); conditions: EJM myeloma cell viability, CellTiter-Glo ATP, 48 h; series mostly up to 45.8 µM
Outline: as §1

[6] = Quantitative High-Throughput drug screen in 47 multiple myeloma cell lines against the NCATS MIPE library collection: AMO1_DSMZ cell viability assay (AID 1918927; also: nearly all actives have a fitted effect of over 30% in size; also: potency is read from the fitted curve at half-maximal effect); conditions: AMO1 myeloma cells viability, CellTiter-Glo ATP luminescence, 48 h; series mostly up to 45.8 µM
Outline: as §1

[7] = Quantitative High-Throughput drug screen in 47 multiple myeloma cell lines against the NCATS MIPE library collection: ARP1_JJKsccF8 cell viability assay (AID 1918928; also: nearly all actives have a fitted effect of over 40% in size; also: potency is read from the fitted curve at half-maximal effect); conditions: ARP1 myeloma cells viability, CellTiter-Glo ATP, 48 h; series mostly up to 45.8 µM
Outline: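 500 cells/well; MIPE 4.0 library pinned in; 48 h, 37 °C, 5% CO2; CellTiter-Glo ATP luminescence. Controls: DMSO = 100% viability, medium only = 0%.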

[8] = Quantitative High-Throughput drug screen in 47 multiple myeloma cell lines against the NCATS MIPE library collection: ARD_JJKsccE7 cell viability assay (AID 1918929; also: potency is read from the fitted curve at half-maximal effect); conditions: ARD myeloma cell line viability, CellTiter-Glo, 48 h; series mostly up to 45.8 µM
Outline: as §1

[9] = Quantitative High-Throughput drug screen in 47 multiple myeloma cell lines against the NCATS MIPE library collection: Karpas620_DSMZ cell viability assay (AID 1918959); conditions: Karpas620 myeloma viability, CellTiter-Glo ATP luminescence, 48 h; series mostly up to 45.8 µM; also: nearly all actives have a fitted effect of over 30% in size; also: potency is read from the fitted curve at half-maximal effect
Outline: (§2)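 Myeloma cells (500 per well) were exposed to MIPE 4.0 compounds by pin transfer and incubated 48 hours at 37C, 5% CO2. Viability was read as ATP by CellTiter-Glo luminescence, normalised to DMSO (100%) and media-only (0%) wells.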

[10] = Quantitative High-Throughput drug screen in 47 multiple myeloma cell lines against the NCATS MIPE library collection: FR4_PLB cell viability assay (AID 1918924; also: nearly all actives have a fitted effect of over 35% in size; also: potency is read from the fitted curve at half-maximal effect); conditions: FR4_PLB myeloma cells viability, CellTiter-Glo ATP, 48 h; series mostly up to 45.8 µM
Outline: as §2

Compound	Potency [1]	Potency [2]	outcome [3]	Potency [4]	Potency [5]	Potency [6]	Potency [7]	Potency [8]	Potency [9]	activity change, negative = thiol reactive [1]	activity, negative = inhibition [2]	redox activity (% of DA3003) [3]	Potency [10]
C[C@@]1(c2cc(-c3cncnc3)c(F)cc2F)CCSC(N)=N1	inactive	inactive	inactive	inactive	inactive	14.8 µM (active)	inactive	0.059 µM (active)	2.35 µM (active)				
CCC(=O)N1CCN(c2ccc(-n3c(=O)ccc4cnc5ccc(-c6cnc7ccccc7c6)cc5c43)cc2C(F)(F)F)CC1				0.0166 µM (active)					0.0187 µM (active)	-11% [at 11.5 µM]	4.43% [at 11.6 µM]	-10.4% [at 11.5 µM]	0.0132 µM (active)
CCn1c(-c2nonc2N)nc2cncc(CNC3CCNCC3)c21	inactive	inactive	inactive		inactive		10.5 µM (active)						
Cc1ccccc1-n1c(Cn2nc(-c3cccc(O)c3)c3c(N)ncnc32)nc2cccc(C)c2c1=O	inactive	inactive	inactive	2.96 µM (active)		0.372 µM (active)	3.32 µM (active)	1.05 µM (active)	0.833 µM (active)				8.33 µM (active)
Cc1cnc(-c2cc(N3CCN(C(=O)CCS(C)(=O)=O)CC3)ncc2Cl)c(C)c1	inactive	inactive		inactive	0.0132 µM (active)		inactive	inactive	inactive				inactive
Cc1cccc2c1CC[C@H](CN1CCC(c3c(Cl)cccc3Cl)CC1)C[C@@H]2O	inactive	inactive	inactive	16.6 µM (active)	18.7 µM (active)				11.8 µM (active)				
NS(=O)(=O)c1cc(Cl)c(Cl)c(S(N)(=O)=O)c1	inactive	inactive	inactive	inactive	inactive	inactive	8.33 µM (active)	inactive	inactive				inactive
CCN1C[C@H](C)n2c(c(O)c3c(=O)n(Cc4ccc(F)c(Cl)c4)nc(C(=O)NC)c32)C1=O	29.9 µM (active)	inactive	inactive		inactive	inactive	inactive	inactive	0.0066 µM (active)				
O=C(O)CCNc1cc(N2CCc3ccccc3CC2)nc(-c2ccccn2)n1	inactive	inactive	inactive	inactive				inactive					inactive
CC(=O)Nc1cccc(-n2c(=O)n(C3CC3)c(=O)c3c(Nc4ccc(I)cc4F)n(C)c(=O)c(C)c32)c1	inactive	inactive	inactive		0.0372 µM (active)	1.18 µM (active)	inactive		0.0296 µM (active)				0.743 µM (active)
Cc1cc(C(C)Nc2ccccc2)c2nc(N3CCOCC3)cc(=O)n2c1 (stereo not drawn)	inactive	inactive	inactive	9.35 µM (active)		18.7 µM (active)							
c1ccc(-c2oc3ncnc(NC[C@@H]4CCCO4)c3c2-c2ccccc2)cc1	inactive	inactive	inactive			inactive			6.62 µM (active)				
CN[C@@H](C)[C@H]1[C@H](O)C[C@@]2(C)[C@@H]3CC[C@H]4C(C)(C)[C@@H](NC)CC[C@@]45C[C@@]35CC[C@]12C				inactive	inactive		23.5 µM (active)	inactive	inactive	7.61% [at 11.5 µM]	3.6% [at 11.6 µM]	-0.744% [at 11.5 µM]	
NC(=O)c1ccc(N(C(N)=O)c2c(F)cccc2F)nc1-c1ccc(F)cc1F	inactive	inactive	inactive	5.9 µM (active)			inactive		inactive				inactive
O=C(Nc1cccc(C(F)(F)F)c1)Nc1cc(S(=O)(=O)NC2CC2)ccc1-c1ccsc1	inactive	inactive	inactive		inactive			inactive	inactive				
CCCCC(F)(F)[C@@]1(O)CC[C@H]2[C@H](CC(=O)[C@@H]2CCCCCCC(=O)O)O1	inactive	inactive		inactive	inactive	inactive	inactive	inactive	inactive				inactive
COc1ccc(-c2cc3nccn3c(Nc3ncccc3C(N)=O)n2)cc1OC		inactive	inactive	0.833 µM (active)	4.69 µM (active)	0.469 µM (active)	4.69 µM (active)		inactive				3.32 µM (active)
NC1(C(=O)N[C@@H](CCO)c2ccc(Cl)cc2)CCN(c2ncnc3[nH]ccc23)CC1		inactive	inactive	0.0833 µM (active)	10.5 µM (active)	1.87 µM (active)	2.09 µM (active)	0.0469 µM (active)	2.64 µM (active)				
O=C(CC12CC3CC(CC(C3)C1)C2)Nc1cccc2nc(NCCNCCO)ccc12	inactive	inactive		2.64 µM (active)	11.8 µM (active)	20.9 µM (active)		18.7 µM (active)					
COc1ccc(-c2ccc3ncc4c(c3c2)n(-c2ccc(N3CCNCC3)c(C(F)(F)F)c2)c(=O)n4C)cn1	inactive	inactive			0.0332 µM (active)				0.0833 µM (active)				
COc1cc2nccc(Oc3ccc(NC(=O)Nc4cc(C)on4)c(Cl)c3)c2cc1OC		inactive	inactive	18.7 µM (active)	13.2 µM (active)	4.18 µM (active)		6.62 µM (active)					20.9 µM (active)
